HepG2 viability = kills HepG2 cells in TGF-b inhibitor counter-screen; Potency, µM (highest dose often 46.1 µM), inactives show at the top dose activity change, negative = cytotoxicity, most hits filed as cytotoxic; HepG2 CAGA-GFP viability, ATP luminescence, 18 h; AID 588856; hit rate 0.76% among 410,000
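HepG2 CAGA-GFP cells (1000/well, DMEM with 1% FBS) received compound, then TGF-beta at 500 pg/mL final, and were incubated 18 hours at 37 degrees C. Viability was read by CellTiter-Glo luminescence. Media-only wells were set as complete cell-killing and DMSO as no toxicity.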
ATXN2 expr inh = reduces ATXN2 reporter expression in HEK-293 cells | AID 1745845 | hit rate 0.72% among 360,000 | Potency, µM (top dose mostly 57 µM), without a hit: at the highest dose activity change, negative = inhibition, usual class: inhibitors | HEK-293 ATXN2-luciferase reporter, luminescence, 24 h; also: % is scaled to controls: 0 for no effect and ±100 for the full control effect; nearly all actives have a fitted effect of over 55% in size
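qHTS (up to 57 uM final) was run with 24 h compound exposure of reporter cells at 37 °C. Each well was multiplexed: SteadyGlo luminescence measured ATXN2-luciferase expression after a fluorogenic Gly-Phe-AFC viability readout (25 uM final).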
TDP1 cell CPT = growth inhibition of DT40 Tdp1-/-;hTDP1 cells with camptothecin (screen for TDP1 inhibitors); chicken DT40 Tdp1-/-;hTDP1 cells + 20 nM CPT, ATP luminescence, 48 h; Potency, µM (highest dose often 46.2 µM), without a hit: at the highest dose activity change, negative = growth inhibition, most hits filed as inhibitors; hit rate 12% among 420,000; also: % is scaled to controls: 0 for no effect and ±100 for the full control effect; nearly all actives have a fitted effect of over 55% in size
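Chicken DT40 Tdp1-/- cells complemented with human TDP1, 400 cells/well, exposed to compounds plus 20 nM camptothecin for at least 48 h at 37 C; viability read as ATP content by CellTiter-Glo luminescence.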
DT40 TDP1 no CPT = qHTS for Inhibitors of human tyrosyl-DNA phosphodiesterase 1 (TDP1): qHTS in cells in absence of CPT; AID 686978, 2013; hit rate 15% among 420,000; Potency, µM (top dose mostly 46.2 µM), for inactives: top-dose activity change, negative = growth inhibition, usual class: inhibitors; DT40 Tdp1-/- hTDP1 cells, no CPT, ATP luminescence, 48 h; also: % is scaled to controls: 0 for no effect and ±100 for the full control effect; nearly all actives have a fitted effect of over 55% in size
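Chicken DT40 Tdp1-/- cells complemented with human TDP1, screened without camptothecin (DMSO vehicle only), 400 cells/well. Compounds pin-transferred, cells incubated at 37 °C for at least 48 hr. Growth read as ATP-dependent luminescence (CellTiter-Glo, 30 min at RT).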
TGFb inhibitor = blocks TGF-b signaling | HepG2 CAGA-GFP TGF-b/SMAD3 reporter, GFP fluorescence, 18 h; TGF-beta stimulated, 500 pg/mL final | Potency, µM (titrated, usually from 46.1 µM), for the others: top-dose activity, negative = inhibition, actives largely listed as inhibitors | hit rate 1.2% among 410,000 | AID 588855; also: % is scaled to controls: 0 for no effect and ±100 for the full control effect; nearly all actives have a fitted effect of over 65% in size
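First, reporter cells (HEPG2 CAGA-GFP) rested 2 h at 37 degrees C. Next, compounds were pinned in and TGF-beta added to 500 pg/mL final. After 18 h, GFP was imaged per cell and summed per well.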
ATXN viability = viability counter-screen for ATXN expression inhibitors; Potency, µM (top dose mostly 56.7 µM), usual class: cytotoxic; AID 651635; S2 cells (HEK-293 line with an ATXN2-luciferase reporter) viability, CellTiter-Fluor protease fluorescence, 24 h; hit rate 0.49% among 400,000; also: nearly all actives have a fitted effect of over 40% in size
Numbers without * were called inactive; i = inactive; ? = inconclusive; / = no result given; ! = not active in a repeat; [ ] = remark or other dose. Most compounds without a hit are left out; they make up all but 17% or so of the library. Calls follow the shape of the dose curve; as a rule, active = well fitted curve in the direction sought with a large enough effect; inconclusive = small, poorly fitted or top-dose-only effect, or another doubt; inactive = no such curve, though single readings can be large; an effect the other way counts as inactive or inconclusive. Potency is read from the fitted curve at half-maximal effect.

SMILES | HepG2 viability | ATXN2 expr inh | TDP1 cell CPT | DT40 TDP1 no CPT | TGFb inhibitor | ATXN viability
CCn1c(=O)[nH]c2cc(C(=O)N3CCN(c4ccccc4)CC3)ccc2c1=O | -1.0% | 0.3% | ? | ? | 3.5% | i
CCC(C(=O)OCC(=O)Nc1ccc(C)c(S(=O)(=O)N2CCOCC2)c1)c1ccccc1 (stereo unspecified) | -9.7% | -12.4% | 11.6µM* | ? | 4.8% | i
O=c1c2oc3ccccc3c2n(Cc2ccccc2)c(=O)n1Cc1ccco1 | 2.6% | -4.3% | -21.5% | -21.0% | -1.3% | i
CC1(C)CC(=O)C(=Cc2cn(-c3ccccc3)nc2-c2ccc(Cl)cc2)C(=O)C1 | 14.3% | 29.6% | 9.2µM* | 20.6µM* | 12.4% | i
c1ccc(CN2CCN(c3nc(-c4ccccn4)nc4ccccc34)CC2)cc1 | -10.9% | 7.6% | -4.9% | 2.3% | 7.0% | i
COc1ccccc1CNC(=O)CCc1c(C)nc2c(c(C)nn2-c2ccc(C)c(C)c2)c1C | -14.8% | 5.5% | 6.5% | -2.6% | 0.6% | i
CCCCNc1ccc(C(F)(F)F)cc1S(=O)(=O)NCCc1ccc(F)cc1 | 5.01µM* | 0.0% | 18.4µM* | 6.51µM* | ? | ?
CC(C)(C)C1CCc2nc(NC(=O)Cc3ccc(Cl)cc3)sc2C1 (stereo unspecified) | -75.2% | / | 6.51µM* | 7.31µM* | ? | /
COc1ccc(Cn2c(=O)c3oc4ccccc4c3n(Cc3cccc(F)c3)c2=O)cc1 | -16.0% | / | ? | ? | -23.8% | /
CCOC(=O)c1c(C)n(-c2ccccc2)c2ccc(OC(=O)c3ccc(OCC)c(OCC)c3)cc12 | -0.6% | -12.5% | ? | 18.4µM* | 15.7% | i
CCc1nc(NCCN2CCOCC2)c(C#N)c2c1CCCC2 | -33.5% | -12.7% | 3.26µM* | -20.3% | -8.3% | i
Cc1ccc(S(=O)(=O)N(CC(=O)NC2CCCCCC2)c2ccccc2F)cc1 | -0.7% | -3.2% | -24.7% | -23.9% | 14.0% | i
COCCNC(=S)NN=C1CCC(c2ccccc2)CC1 (stereo unspecified) | 2.3% | -21.5% | ? | 5.17µM* | 1.2% | i
CCCC(=O)N1CCCC(c2cc(C(=O)NCc3ccccc3)no2)C1 (stereo unspecified) | 6.7% | 27.0% | -10.5% | -7.4% | 35.5% | i
CC(C)Cn1c(N)c(C(=O)COC(=O)c2ccc(O)cc2O)c(=O)n(C)c1=O | -18.5% | -16.7% | ? | 25.9µM* | -38.8% | i
Fc1cccc(Cc2c(-c3ccco3)nc3ccc(Cl)cn23)c1 | -50.6% | -1.7% | ? | ? | ? | /
O=C(Nc1ccc(Cl)c(Cl)c1)C1CC1 | / | -12.2% | ? | ? | / | i
Cc1cc(Sc2nnc(N)s2)c2ccccc2n1 | -100.9% | ? | 1.84µM* | 2.91µM* | 7.08µM* | 25.1µM*
Nn1c(SCc2ccc([N+](=O)[O-])cc2)nc2ccccc2c1=O | -21.1% | / | -12.3% | ? | 4.8% | i
N#Cc1c([N+](=O)[O-])cc([N+](=O)[O-])cc1S(=O)(=O)Cc1ccccc1 | 10µM* | ? | 0.206µM* | 0.184µM* | 3.98µM* | 31.6µM*
CC1=C(C(=O)Nc2ccccc2C(F)(F)F)C(c2sccc2C)NC(=S)N1 (stereo unspecified) | -6.8% | 20.1% | 6.51µM* | 16.4µM* | -21.6% | i
COc1ccc(Br)cc1/C=C\C(=O)NCc1cccnc1 | -169.7% | -3.9% | 1.0% | ? | 0.0% | i
CCOC(=O)C1(CCCc2ccccc2)CCN(C(=O)COC)CC1 | -3.7% | 4.4% | ? | -4.6% | -2.3% | i
COc1ccc(C)cc1-n1c(SCC(=O)NC2CC2)nc2ccccc2c1=O | 7.0% | -4.2% | 18.4µM* | ? | 3.0% | i
Clc1ccccc1N=C1SCCS1 | -58.8% | 28.3% | 3.4% | 2.5% | -5.0% | i
SMILES | HepG2 viability | ATXN2 expr inh | TDP1 cell CPT | DT40 TDP1 no CPT | TGFb inhibitor | ATXN viability
Cc1cc(C(C2C(=O)CC(C)(C)CC2=O)C2C(=O)CC(C)(C)CC2=O)cc(C)c1OC(F)F | -7.0% | 0.8% | -22.4% | -10.8% | 2.0% | i
O=C(COc1ccc(Cl)cc1)N(Cc1ccccc1)c1nc(-c2ccccc2)cs1 | -36.6% | -34.3% | ? | 25.9µM* | 15.4% | i
CC(=O)c1ccc(S(=O)(=O)N2CCN(c3ccnc4cc(Cl)ccc34)CC2)cc1 | -8.5% | / | 8.2µM* | 7.31µM* | -4.5% | i
Clc1ccc2nc(-c3ccc(Br)o3)c(Nc3ccc4c(c3)OCCO4)n2c1 | -26.4% | 15.0% | 20.6µM* | ? | -6.4% | i
O=C(NNc1cc(Br)c(O)c(Br)c1)c1ccccc1 | -11.2% | -17.0%[11.3 µM] | ? | 18.4µM* | -24.4% | i
CCOc1ccc(S(=O)(=O)Nc2cccc(C)c2)c2cccnc12 | -7.8% | -20.3% | 11.6µM* | 18.4µM* | -11.4% | i
Brc1ccc(C2Nc3cccc4cccc(c34)N2)s1 | -8.5% | 3.7% | 20.6µM* | ? | 4.9% | i
Cc1ccc(-c2cn3c(n2)sc2cc(C(=O)NC4CCCCCC4)ccc23)c(C)c1 | -0.8% | 4.9% | ? | -27.2% | 1.6% | i
CCOc1ccc(S(=O)(=O)N2CN3CCN(C3)C2)cc1 | 9.5% | 15.1% | ? | ? | -0.7% | i
CC1(C)C2(C#N)C(=O)NC(=O)C12C#N (stereo unspecified) | 12.5% | -2.1% | -19.9% | -13.1% | 14.2% | i
CCCOc1cccc(C2c3c(oc4ccc(F)cc4c3=O)C(=O)N2CCc2ccc(OC)cc2)c1 (stereo unspecified) | -5.7% | 12.0% | -26.2% | ? | -5.3% | i
COC(=O)c1ccc2nc(-c3ccco3)c(Cc3ccccc3)n2c1 | -34.9% | 11.8% | 25.9µM* | 20.6µM* | 11.2µM* | i
Cc1nc2c(C(=O)NCCc3ccc(Cl)cc3)c[nH]n2c(=O)c1Cc1ccccc1F | 15.8µM* | -12.1% | -5.6% | -8.6% | 12.6µM* | i
COc1ccccc1C1CC(c2ccc(Cl)cc2)Nc2ncnn21 (stereo unspecified) | -5.3% | -15.3% | 14.6µM* | 20.6µM* | -6.3% | i
Cc1ccc(O)c(CNCCNCc2cc(C)ccc2O)c1 | -63.7% | ? | 10.3µM* | 13µM* | ? | i
CCc1ccc(CNC(=O)CCCC(=O)n2nc(C)c3ccccc32)cc1 | -13.7% | 0.5% | 5.0% | 19.3% | 1.4% | i
Cc1cc(NC(=O)CCCN2C(=O)c3cccc4cccc(c34)C2=O)no1 | 0.0% | -15.7% | 1.5% | -11.1% | 14.0% | i

Source: PubChem BioAssay
